Laboratory results: the supplement of paper PMC10849652
The full data set covers some 7,900 targets. This sample favours those with a hit. About 0.6% of all pairs of compound and target were hits. Values without a mark were called inactive.

Tests used:
Test in all cases: log2 fold change, soluble protein after heating vs DMSO (PISA); higher = thermal stabilisation; K562 cells, 10 uM, 30 min; active = over 0.2 and 3.5 SD of the protein, either way, in both replicates (recomputed)
[1] = compound: C#Cc1cccc(Nc2ncnc3cc(OCCOC)c(OCCOC)cc23)c1 [erlotinib]
Summary of the method: (§1)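 K562 cells (2×10^6 cells/mL) were treated with 10 μM compound for 30 min, and aliquots were heated for 3 min over 48°C-58°C. Pooled aliquots were extracted in PBS with 0.5% NP-40 at 4°C, and the supernatant after 21,000xg for 90 min was measured by TMTpro 16plex LC-MS/MS with channel sums equalised. Reported thermal stability, relative to control samples and from duplicates, is a log2 fold change.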

[2] = compound: C/C(=N\NC(=O)C1=CC(=CC=C1)S(=O)(=O)N2CCOCC2)/C3=C(C=CC(=C3)Cl)O
Summary of the method: as §1

[3] = compound: C1=CC(=C(C=C1Cl)C2=NC3=NC=CN=C3C(=N2)NC4=CC=NC=C4)F
Summary of the method: as §1

[4] = compound: C1=CC(=CC=C1C2=NC3=C(N2)C=C(C=C3)C(=O)N)OC4=CC=C(C=C4)Cl
Summary of the method: as §1

[5] = compound: C1=CC2=C(C=CC(=C2)/C=C\3/C(=O)NC(=NCC4=CC=CS4)S3)N=C1
Summary of the method: as §1

[6] = compound: C1=CC2=NC=CN=C2C=C1/C=C/3\C(=O)NC(=O)S3
Summary of the method: as §1

[7] = compound: C1=CC=C(C=C1)C2=NC(=C(N2)C3=CC=NC=C3)C4=CC(=C(C=C4)Cl)O
Summary of the method: as §1

[8] = compound: C1=CC=C2C(=C1)C3=NNC4=CC=CC(=C43)C2=O
Summary of the method: as §1

[9] = compound: C1CCN(C1)C(=O)NC2=CC=CC(=C2)NC3=NC=C(C(=N3)NCCC4=CN=CN4)Br
Summary of the method: as §1

[10] = compound: C1CN(CCC1(CC2=CC=C(C=C2)Cl)N)C3=NC=NC4=C3C=CN4
Summary of the method: as §1

[11] = compound: C1COCCN1CCN2C3=CC=CC=C3N=C2NC(=O)C4=CC(=CC=C4)[N+](=O)[O-] [IRAK-1-4 Inhibitor I]
Summary of the method: as §1

[12] = compound: C=CC(=O)N1CCC[C@@H](n2nc(-c3ccc(Oc4ccccc4)cc3)c3c(N)ncnc32)C1 [ibrutinib]
Summary of the method: as §1

[13] = compound: CC(=O)c1cnc2ccc(-c3cc(Cl)c(O)c(Cl)c3)nc2c1N[C@H]1CC[C@H](CN(C)C)CC1
Summary of the method: as §1

[14] = compound: CC(C)(C)Cn1c(N)nc2ccc(-c3[nH]c(C(C)(C)C)nc3-c3ccc(F)cc3)nc21 [ralimetinib]
Summary of the method: as §1

[15] = compound: CC(C)(O)CC(=O)NCCn1ccc2ncnc(Nc3ccc(Oc4cccc(C(F)(F)F)c4)c(Cl)c3)c21
Summary of the method: as §1

[16] = compound: CC(C)C1=C2N=C(C=C(N2N=C1)NCC3=CC=CC=C3)NCCCCCCN
Summary of the method: as §1

[17] = compound: CC(C)C[C@@H](C=O)NC(=O)[C@H](CC(C)C)NC(=O)[C@H](CC(C)C)NC(=O)OCc1ccccc1
Summary of the method: as §1

[18] = compound: CC(C)N(C[C@H]1O[C@@H](n2cnc3c(N)ncnc32)[C@H](O)[C@@H]1O)[C@H]1C[C@@H](CCc2nc3cc(C(C)(C)C)ccc3[nH]2)C1 [pinometostat]
Summary of the method: as §1

[19] = compound: CC1=C(C(CC(=O)N1)C2=CC=C(C=C2)C(F)(F)F)C(=O)NC3=C(C=C4C(=C3)C=NN4)F
Summary of the method: as §1

[20] = compound: CC1=C(C2=C(C=C1)C(=O)C3=CC=CC=C3N2CCCN)C
Summary of the method: as §1

UniProt O43181, sequence (O43181 whole entry, looked up): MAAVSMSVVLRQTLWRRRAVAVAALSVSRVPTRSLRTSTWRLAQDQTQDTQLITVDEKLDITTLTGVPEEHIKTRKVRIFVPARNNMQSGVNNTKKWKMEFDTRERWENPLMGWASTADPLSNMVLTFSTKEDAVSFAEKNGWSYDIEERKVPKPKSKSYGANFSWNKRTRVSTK
UniProt Q96MF7, sequence (Q96MF7 whole entry, looked up): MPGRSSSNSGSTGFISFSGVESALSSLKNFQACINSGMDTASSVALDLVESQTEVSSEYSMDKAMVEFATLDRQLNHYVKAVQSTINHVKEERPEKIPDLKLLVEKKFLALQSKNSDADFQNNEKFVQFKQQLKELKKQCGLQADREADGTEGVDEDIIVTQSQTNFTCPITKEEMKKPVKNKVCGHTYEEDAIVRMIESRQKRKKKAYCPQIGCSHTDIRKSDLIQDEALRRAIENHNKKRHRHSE
UniProt Q15021, sequence (Q15021 whole entry, looked up): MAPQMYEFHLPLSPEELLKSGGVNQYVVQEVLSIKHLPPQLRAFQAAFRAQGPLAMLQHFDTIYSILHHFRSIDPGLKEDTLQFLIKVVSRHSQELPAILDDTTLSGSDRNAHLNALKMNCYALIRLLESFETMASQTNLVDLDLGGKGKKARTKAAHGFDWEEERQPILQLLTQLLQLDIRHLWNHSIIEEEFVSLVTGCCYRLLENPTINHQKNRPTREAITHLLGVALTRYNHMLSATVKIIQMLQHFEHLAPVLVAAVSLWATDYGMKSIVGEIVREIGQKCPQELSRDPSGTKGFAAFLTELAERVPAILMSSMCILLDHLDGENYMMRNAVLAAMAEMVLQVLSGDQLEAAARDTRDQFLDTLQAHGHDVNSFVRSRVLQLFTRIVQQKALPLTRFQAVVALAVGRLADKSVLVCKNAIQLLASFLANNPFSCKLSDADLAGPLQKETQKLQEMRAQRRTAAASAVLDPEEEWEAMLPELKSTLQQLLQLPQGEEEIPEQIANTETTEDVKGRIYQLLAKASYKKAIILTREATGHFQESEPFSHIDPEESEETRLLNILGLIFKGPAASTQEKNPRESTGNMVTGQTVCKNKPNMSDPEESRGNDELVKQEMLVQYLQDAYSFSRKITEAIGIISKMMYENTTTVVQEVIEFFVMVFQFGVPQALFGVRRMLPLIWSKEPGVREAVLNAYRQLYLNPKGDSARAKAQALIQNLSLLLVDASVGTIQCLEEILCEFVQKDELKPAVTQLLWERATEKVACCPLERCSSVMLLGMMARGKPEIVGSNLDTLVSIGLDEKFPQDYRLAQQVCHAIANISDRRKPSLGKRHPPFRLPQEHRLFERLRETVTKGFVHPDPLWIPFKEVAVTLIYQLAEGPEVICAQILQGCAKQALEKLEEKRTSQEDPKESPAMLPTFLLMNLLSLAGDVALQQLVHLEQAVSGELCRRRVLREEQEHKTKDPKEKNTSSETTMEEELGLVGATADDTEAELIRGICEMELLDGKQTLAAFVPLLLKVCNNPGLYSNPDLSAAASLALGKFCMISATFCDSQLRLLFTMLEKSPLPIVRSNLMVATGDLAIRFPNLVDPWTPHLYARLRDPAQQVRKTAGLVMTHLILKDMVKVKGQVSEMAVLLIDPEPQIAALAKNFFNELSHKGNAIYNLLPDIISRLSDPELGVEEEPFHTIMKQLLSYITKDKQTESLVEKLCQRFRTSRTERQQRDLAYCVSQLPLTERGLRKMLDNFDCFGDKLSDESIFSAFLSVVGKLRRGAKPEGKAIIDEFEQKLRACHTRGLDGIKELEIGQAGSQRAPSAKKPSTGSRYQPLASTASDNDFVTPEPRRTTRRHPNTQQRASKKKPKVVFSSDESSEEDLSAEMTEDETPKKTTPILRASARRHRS
UniProt Q9NWU1, sequence (Q9NWU1 whole entry, looked up): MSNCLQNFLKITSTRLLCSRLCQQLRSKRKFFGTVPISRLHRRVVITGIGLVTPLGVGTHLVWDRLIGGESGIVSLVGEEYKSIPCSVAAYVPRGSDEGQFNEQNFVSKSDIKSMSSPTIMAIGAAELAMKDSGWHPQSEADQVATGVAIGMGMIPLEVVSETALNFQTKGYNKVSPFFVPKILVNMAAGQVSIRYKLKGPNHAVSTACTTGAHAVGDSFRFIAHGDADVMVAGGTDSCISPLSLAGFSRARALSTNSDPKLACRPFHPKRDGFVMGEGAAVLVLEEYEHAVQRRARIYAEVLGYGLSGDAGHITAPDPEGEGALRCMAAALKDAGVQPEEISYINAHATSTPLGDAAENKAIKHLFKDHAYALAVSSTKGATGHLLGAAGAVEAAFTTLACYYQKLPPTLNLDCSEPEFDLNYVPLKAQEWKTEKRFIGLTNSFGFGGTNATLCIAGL
UniProt Q14978, sequence (Q14978 whole entry, looked up): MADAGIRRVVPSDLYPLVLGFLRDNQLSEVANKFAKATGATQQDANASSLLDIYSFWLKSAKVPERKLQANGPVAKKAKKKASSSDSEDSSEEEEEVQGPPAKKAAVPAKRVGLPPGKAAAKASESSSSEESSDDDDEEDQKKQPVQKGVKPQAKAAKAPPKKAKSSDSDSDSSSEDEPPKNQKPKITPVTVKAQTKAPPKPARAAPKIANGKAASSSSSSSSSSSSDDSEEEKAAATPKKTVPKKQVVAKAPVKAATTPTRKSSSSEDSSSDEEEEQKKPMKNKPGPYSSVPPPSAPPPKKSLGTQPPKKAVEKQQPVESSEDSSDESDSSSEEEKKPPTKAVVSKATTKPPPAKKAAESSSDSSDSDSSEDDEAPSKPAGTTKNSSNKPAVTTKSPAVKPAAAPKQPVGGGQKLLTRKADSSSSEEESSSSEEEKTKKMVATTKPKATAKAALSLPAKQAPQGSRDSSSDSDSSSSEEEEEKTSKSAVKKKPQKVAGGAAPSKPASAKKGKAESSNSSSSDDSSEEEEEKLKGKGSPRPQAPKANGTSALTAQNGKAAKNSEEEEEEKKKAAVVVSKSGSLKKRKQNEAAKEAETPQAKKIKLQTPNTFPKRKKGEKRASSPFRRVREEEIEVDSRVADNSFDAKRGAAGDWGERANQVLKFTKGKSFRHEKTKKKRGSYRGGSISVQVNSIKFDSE
UniProt Q5TFE4, sequence (Q5TFE4 whole entry, looked up): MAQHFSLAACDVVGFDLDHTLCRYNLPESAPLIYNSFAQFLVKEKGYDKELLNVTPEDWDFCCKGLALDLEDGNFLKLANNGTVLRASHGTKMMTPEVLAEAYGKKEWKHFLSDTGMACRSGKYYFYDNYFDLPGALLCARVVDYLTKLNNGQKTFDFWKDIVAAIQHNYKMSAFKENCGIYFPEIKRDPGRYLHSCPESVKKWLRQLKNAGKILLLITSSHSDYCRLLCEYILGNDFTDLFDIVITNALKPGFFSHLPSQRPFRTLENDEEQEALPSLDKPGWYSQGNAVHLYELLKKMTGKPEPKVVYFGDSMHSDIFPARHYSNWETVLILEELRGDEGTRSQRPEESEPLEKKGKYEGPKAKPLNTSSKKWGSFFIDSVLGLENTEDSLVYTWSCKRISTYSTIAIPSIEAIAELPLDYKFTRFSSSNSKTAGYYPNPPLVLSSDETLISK
UniProt Q9ULX3, sequence (Q9ULX3 whole entry, looked up): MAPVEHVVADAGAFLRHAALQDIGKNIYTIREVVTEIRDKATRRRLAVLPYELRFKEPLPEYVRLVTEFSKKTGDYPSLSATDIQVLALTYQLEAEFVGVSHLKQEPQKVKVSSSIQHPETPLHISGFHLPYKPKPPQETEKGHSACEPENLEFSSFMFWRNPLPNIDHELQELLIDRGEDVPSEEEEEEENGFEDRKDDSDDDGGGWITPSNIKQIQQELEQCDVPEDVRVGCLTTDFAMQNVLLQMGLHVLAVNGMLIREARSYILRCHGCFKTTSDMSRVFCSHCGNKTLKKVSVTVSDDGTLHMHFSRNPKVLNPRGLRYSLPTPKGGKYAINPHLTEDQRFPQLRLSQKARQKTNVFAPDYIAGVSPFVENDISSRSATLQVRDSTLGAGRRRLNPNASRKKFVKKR
UniProt Q9BUK6, sequence (Q9BUK6 whole entry, looked up): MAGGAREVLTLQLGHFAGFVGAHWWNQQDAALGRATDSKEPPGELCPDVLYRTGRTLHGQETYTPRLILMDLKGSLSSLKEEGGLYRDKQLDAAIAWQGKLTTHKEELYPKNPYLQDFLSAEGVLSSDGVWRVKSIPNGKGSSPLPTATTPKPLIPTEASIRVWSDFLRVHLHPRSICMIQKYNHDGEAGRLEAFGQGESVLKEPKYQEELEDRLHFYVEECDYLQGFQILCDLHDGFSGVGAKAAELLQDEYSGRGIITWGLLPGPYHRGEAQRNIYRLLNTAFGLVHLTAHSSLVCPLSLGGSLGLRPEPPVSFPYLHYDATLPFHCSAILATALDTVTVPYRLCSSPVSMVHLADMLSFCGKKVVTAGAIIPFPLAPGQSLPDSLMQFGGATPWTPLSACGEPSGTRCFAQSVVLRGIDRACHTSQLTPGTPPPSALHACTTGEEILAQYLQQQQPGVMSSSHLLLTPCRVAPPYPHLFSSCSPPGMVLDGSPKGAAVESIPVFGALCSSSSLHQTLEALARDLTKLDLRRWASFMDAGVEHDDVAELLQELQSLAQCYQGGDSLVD
UniProt Q92692, sequence (Q92692 whole entry, looked up): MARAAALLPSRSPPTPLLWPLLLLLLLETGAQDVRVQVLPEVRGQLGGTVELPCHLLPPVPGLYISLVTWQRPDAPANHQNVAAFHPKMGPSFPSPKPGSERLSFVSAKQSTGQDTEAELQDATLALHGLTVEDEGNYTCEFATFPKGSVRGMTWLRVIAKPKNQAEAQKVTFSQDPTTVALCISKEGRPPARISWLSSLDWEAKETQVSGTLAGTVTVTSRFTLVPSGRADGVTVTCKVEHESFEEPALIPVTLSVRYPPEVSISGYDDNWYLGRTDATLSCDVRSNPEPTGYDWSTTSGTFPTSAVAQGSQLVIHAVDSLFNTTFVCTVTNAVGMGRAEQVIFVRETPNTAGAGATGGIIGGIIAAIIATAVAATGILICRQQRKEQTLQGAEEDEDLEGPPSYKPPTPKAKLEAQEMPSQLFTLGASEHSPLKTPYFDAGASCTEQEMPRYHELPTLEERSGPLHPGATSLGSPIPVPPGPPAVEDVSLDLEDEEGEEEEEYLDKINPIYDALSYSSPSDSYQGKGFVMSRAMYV

| Target | log2 fold change [1] | log2 fold change [2] | log2 fold change [3] | log2 fold change [4] | log2 fold change [5] | log2 fold change [6] | log2 fold change [7] | log2 fold change [8] | log2 fold change [9] | log2 fold change [10] | log2 fold change [11] | log2 fold change [12] | log2 fold change [13] | log2 fold change [14] | log2 fold change [15] | log2 fold change [16] | log2 fold change [17] | log2 fold change [18] | log2 fold change [19] | log2 fold change [20] |
| --- | --- | --- | --- | --- | --- | --- | --- | --- | --- | --- | --- | --- | --- | --- | --- | --- | --- | --- | --- | --- |
| OGFR (UniProt Q9NZT2) | 0.009 | 0.207 | -0.011 | 0.107 | 0.131 | -0.157 | 0.027 | -0.085 | 0.028 | -0.132 | -0.023 | 0.001 | -0.235 | -0.014 | 0.109 | -0.028 | -0.008 | 0.149 | 0.036 | 0.044 |
| OXSM (UniProt Q9NWU1) | -0.079 | 0.024 | 0.005 | 0.055 | -0.052 | -0.001 | 0.053 | -0.034 | -0.042 | 0.019 | 0.032 | 0.064 | 0.017 | 0.008 | 0.031 | 0.041 | -0.025 | -0.067 | -0.023 | -0.011 |
| NSMCE2 (UniProt Q96MF7) | -0.076 | 0.012 | -0.078 | 0.009 | 0.023 | -0.096 | 0.04 | -0.058 | -0.001 | 0.008 | -0.023 | -0.171 | -0.107 | 0.176 | 0.051 | 0.122 | -0.083 | -0.001 | -0.056 | -0.122 |
| NDUFB10 (UniProt O96000) | -0.009 | -0.067 | 0.018 | 0.03 | 0.06 | 0.025 | -0.038 | -0.021 | 0.026 | 0.045 | 0.015 | 0.009 | -0.001 | -0.057 | -0.018 | -0.11 | 0.023 | -0.018 | 0 | 0.009 |
| NELFB isoform 2 (UniProt Q8WX92) | 0.046 | 0.151 | 0 | -0.036 | 0.054 | 0.07 | -0.049 | 0.01 | -0.075 | -0.025 | -0.03 | -0.045 | -0.144 | -0.067 | -0.154 | -0.112 | 0.001 | 0.022 | 0.017 | 0.042 |
| NT5DC1 (UniProt Q5TFE4) | 0.071 | 0.001 | 0.087 | -0.019 | 0.087 | -0.008 | 0.02 | 0.02 | 0.008 | 0.028 | 0.049 | 0.021 | -0.039 | -0.054 | -0.019 | 0.02 | -0.011 | -0.024 | -0.001 | -0.022 |
| NARS2 (UniProt Q96I59) | 0.037 | 0.065 | 0.07 | 0.008 | -0.018 | -0.004 | 0.053 | 0.017 | -0.002 | -0.083 | 0.044 | 0.03 | 0.034 | -0.034 | -0.121 | -0.31 (active) | -0.019 | -0.019 | -0.002 | -0.006 |
| NDUFS4 (UniProt O43181) | -0.001 | -0.031 | -0.004 | 0.07 | -0.093 | 0.077 | -0.104 | -0.081 | 0.082 | 0.111 | 0.076 | 0.029 | 0.062 | 0.015 | 0.022 | 0.007 | 0.274 (active) | 0.013 | 0.046 | -0.193 |
| NOP53 (UniProt Q9NZM5) | -0.201 | -0.272 | -0.231 | 0.005 | -0.298 | 0.036 | -0.147 | -0.121 | 0.058 | -0.387 | -0.209 | 0.018 | 0.303 | 0.212 | 0.411 | 0.233 | 0.089 | 0.321 | -0.016 | -1.19 (active) |
| MSTO1 (UniProt Q9BUK6) | 0.031 | 0.06 | 0.075 | -0.044 | -0.003 | 0.007 | 0.038 | 0.043 | 0.011 | -0.041 | 0.012 | 0.009 | -0.003 | -0.028 | -0.162 | -0.105 | -0.003 | -0.002 | -0.027 | 0.043 |
| NCAPD2 (UniProt Q15021) | 0.029 | 0.107 | 0.005 | -0.05 | 0.024 | 0.04 | 0.013 | 0.022 | -0.001 | -0.103 | -0.101 | -0.067 | 0.097 | 0.048 | -0.151 | -0.208 | 0.054 | 0.039 | -0.012 | -0.036 |
| PAK1 isoform 2 (UniProt Q13153) | 0.063 | 0.105 | 0.067 | -0.013 | 0.009 | 0.086 | 0.027 | -0.008 | 0.014 | 0.083 | 0.018 | 0.048 | 0.158 | -0.066 | -0.025 | 0 | -0.046 | -0.038 | 0.192 | 0.051 |
| NOLC1 isoform 2 (UniProt Q14978) | 0.022 | 0.036 | -0.051 | -0.005 | -0.11 | 0.024 | -0.034 | -0.171 | -0.177 | 0 | -0.057 | -0.089 | -0.305 (active) | 0.041 | 0.021 | -0.015 | -0.086 | -0.011 | -0.023 | -1.4 (active) |
| MRPS9 (UniProt P82933) | -0.057 | -0.019 | -0.087 | 0.137 | 0.019 | 0.04 | 0.023 | 0.043 | 0.002 | -0.095 | -0.061 | 0.024 | -0.022 | -0.023 | 0.001 | -0.059 | 0.07 | 0.018 | -0.048 | -0.243 (active) |
| NOB1 (UniProt Q9ULX3) | 0.048 | 0.061 | -0.106 | 0.017 | -0.025 | -0.08 | 0.081 | 0.053 | 0.045 | -0.078 | -0.062 | -0.025 | -0.083 | 0.288 (active) | -0.033 | -0.15 | 0.053 | 0.068 | 0.047 | -0.031 |
| NECTIN2 (UniProt Q92692) | 0.002 | 0.005 | 0.064 | -0.006 | 0.002 | 0.008 | -0.04 | -0.041 | -0.045 | 0.077 | 0.025 | 0.02 | -0.023 | -0.035 | -0.03 | 0.182 | 0.024 | 0.009 | -0.015 | 0 |
